Measured values: PubChem BioAssay (NCATS)
Inconclusive results are not listed. Where a call stands in place of a potency, no number is given. Active and inactive are the calls of the source. Unless noted, calls follow the shape of the dose curve; as a rule, active = well fitted curve in the direction sought with a large enough effect; inconclusive = small, poorly fitted or top-dose-only effect, or another doubt; inactive = no such curve, though single readings can be large; an effect the other way counts as inactive or inconclusive.

Key:
[1] = S16 Schwann cell viability assay (CellTiter-Glo assay) (AID 624031);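 also: cellular ATP luminescence as a viability measure; nearly all actives have a fitted effect of over 70% in size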
Summary of the method: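 Native S16 rat Schwann cells, 500-750 cells/well in DMEM with 10% FBS, dosed with compound after overnight culture and incubated 24h at 37 degree Celsius/5% CO2. Viability by CellTiter-Glo luminescence; % activity normalized to no-cell wells and DMSO-treated cells.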

[2] = S16 Schwann cell PMP22 intronic element firefly luciferase assay (AID 624032); also: nearly all actives have a fitted effect of over 30% in size; also: potency is read from the fitted curve at half-maximal effect
Summary of the method: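 Rat S16 Schwann cells stably carrying firefly luciferase driven by a PMP22 intronic element, in 10% FBS, treated 24 h at 37 C. ONE-Glo luminescence normalized to PTC124 control and DMSO (0%); curves classed by r2, magnitude and activity.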

DIV17 = test: qHTS profiling for inhibitors of Plasmodium falciparum proliferation (AID 504749); also: nearly all actives have a fitted effect of over 60% in size; also: potency is read from the fitted curve at half-maximal effect; settings: P. falciparum in erythrocytes, SYBR Green DNA, 72 h; series mostly up to 28.7 µM
Summary of the method: (§1)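 Readout was DNA-dye fluorescence from lysed cultures, ex 485/em 535 nm. Parasitized red cells had grown 72 h with compound; data scaled between 0.29 uM artemisinin and DMSO wells and corrected using vehicle-only plates.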

W2 = test: as above; settings: P. falciparum in erythrocytes, SYBR Green DNA, 72 h; series mostly up to 28.7 µM
Summary of the method: as §1

[3] = biological target: Ubiquitin carboxyl-terminal hydrolase 1 (Homo sapiens) (UniProt O94782); test: Inhibitors of USP1/UAF1: Pilot qHTS (AID 504865); also: nearly all actives have a fitted effect of over 35% in size; also: potency is read from the fitted curve at half-maximal effect
Sequence of Ubiquitin carboxyl-terminal hydrolase 1 (Homo sapiens) (O94782 whole entry, looked up): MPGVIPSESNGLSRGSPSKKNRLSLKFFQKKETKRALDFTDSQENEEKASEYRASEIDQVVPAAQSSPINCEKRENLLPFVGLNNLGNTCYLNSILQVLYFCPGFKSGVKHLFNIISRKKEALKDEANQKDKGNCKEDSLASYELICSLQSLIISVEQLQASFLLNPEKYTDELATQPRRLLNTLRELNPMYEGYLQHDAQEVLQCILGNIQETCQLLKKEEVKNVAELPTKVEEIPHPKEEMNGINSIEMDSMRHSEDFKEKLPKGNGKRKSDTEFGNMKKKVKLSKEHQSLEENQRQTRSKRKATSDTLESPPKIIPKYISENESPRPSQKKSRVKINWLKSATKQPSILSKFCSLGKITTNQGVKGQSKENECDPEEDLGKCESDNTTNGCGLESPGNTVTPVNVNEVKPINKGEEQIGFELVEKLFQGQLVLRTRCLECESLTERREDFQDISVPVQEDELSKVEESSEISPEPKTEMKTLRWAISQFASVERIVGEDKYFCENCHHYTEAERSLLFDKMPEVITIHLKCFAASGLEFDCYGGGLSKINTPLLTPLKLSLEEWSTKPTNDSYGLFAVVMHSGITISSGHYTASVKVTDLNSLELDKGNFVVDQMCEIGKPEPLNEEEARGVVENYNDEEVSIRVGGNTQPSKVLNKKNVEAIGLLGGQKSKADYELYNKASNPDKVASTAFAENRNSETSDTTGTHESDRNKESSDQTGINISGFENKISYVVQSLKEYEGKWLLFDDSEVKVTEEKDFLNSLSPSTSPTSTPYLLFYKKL
Summary of the method: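 Enzyme-free wells gave the negative control, while test wells held 1nM USP1/UAF1 preincubated with compound for 15 min at room temperature. Ub-Rho at 150nM final started the reaction, and fluorescence at 480/540 nm was recorded kinetically.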

[4] = S16 Schwann cell PMP22 intronic element beta-lactamase assay (AID 624044; calls by dose curve; also: nearly all actives have a fitted effect of over 15% in size; also: potency is read from the fitted curve at half-maximal effect); settings: S16 rat Schwann cells, PMP22 element beta-lactamase FRET, 24 h; ratio activity, negative = inhibition: at 38.3 µM (top of the series)
Summary of the method: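 Rat S16 Schwann cells with beta-Lac driven by a PMP22 intronic element, compound-treated 24 h at 37 °C. LiveBLAzer FRET B/G read: 460 nm normalized to potassium clavulanate vs DMSO; 535 nm FRET as viability; concentration-effect curves classified.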

[5] = Confirmation and Secondary Assay for Modulators of Hemoglobin Beta Chain Splicing at IVS2 654 locus (AID 910);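 also: HeLa cells stably carrying EGFP split by mutant beta-globin IVS2-654 intron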
Summary of the method: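 HeLa cells stably expressing EGFP interrupted by β-globin IVS2-654 intron, seeded overnight in Opti-MEM/2% FCS, then treated 2 days at 37 °C. Restored splicing read as total peak GFP intensity per well by laser scanning cytometry (488 nm excitation, 500–520 nm emission); 500 nM antisense PNA as control.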

[6] = Confirmation and Secondary Assay for Modulators of Hemoglobin Beta Chain Splicing at IVS2 705 locus (AID 930);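 also: HeLa cells stably expressing the EGFP-705 splicing reporter; GFP fluorescence per well restored by corrected splicing of the IVS2-705 intron in EGFP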
Summary of the method: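 HeLa cells stably carrying EGFP interrupted by mutant beta-globin intron 2 (IVS2-705) treated 2 days at 37C with compound; 500 nM antisense PNA as control. Correct splicing read as total peak GFP intensity per well by laser-scanning cytometry.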

[7] = biological target: Cytochrome P450 3A4 (Homo sapiens) (UniProt P08684); test: qHTS Assay for Inhibitors and Substrates of Cytochrome P450 3A4 (AID 884); also: nearly all actives have a fitted effect of over 50% in size
Sequence of Cytochrome P450 3A4 (Homo sapiens) (P08684 whole entry, looked up): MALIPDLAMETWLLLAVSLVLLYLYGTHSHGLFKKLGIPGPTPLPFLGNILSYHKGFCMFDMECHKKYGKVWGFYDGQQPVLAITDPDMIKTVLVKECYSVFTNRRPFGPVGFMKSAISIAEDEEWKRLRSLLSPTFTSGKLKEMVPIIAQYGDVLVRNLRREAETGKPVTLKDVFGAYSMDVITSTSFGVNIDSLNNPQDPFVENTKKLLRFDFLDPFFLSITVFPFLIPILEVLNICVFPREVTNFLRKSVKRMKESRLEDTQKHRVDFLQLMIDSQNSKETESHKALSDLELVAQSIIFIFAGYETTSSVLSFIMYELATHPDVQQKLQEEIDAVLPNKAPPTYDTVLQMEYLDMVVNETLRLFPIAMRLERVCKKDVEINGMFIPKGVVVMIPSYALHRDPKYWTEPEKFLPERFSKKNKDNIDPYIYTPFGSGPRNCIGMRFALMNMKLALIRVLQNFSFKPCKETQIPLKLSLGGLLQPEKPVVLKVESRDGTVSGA
Summary of the method: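 20 nM human CYP3A4 with 25 uM Luciferin-PPXE (at KM) in 200 mM KPO4, preincubated 10 min with compound; NADPH regeneration started a 60 min RT reaction. Luciferin detected by luminescence, normalized to 57 uM ketoconazole as full inhibition.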

| SMILES | Potency [1] | Potency [2] | Potency (DIV17) | Potency (W2) | Potency [3] | Potency [4] | Potency [5] | Potency [6] | Potency [7] |
| --- | --- | --- | --- | --- | --- | --- | --- | --- | --- |
| CN1[C@@H]2CC[C@@H]1CC(OC(=O)[C@H](CO)c1ccccc1)C2 (some centres undefined) | inactive | inactive | inactive | inactive | – | – | – | – | – |
| CC1OC(OC2CCC3(C)C(CCC4C3CC(O)C3(C)C(C5=CC(=O)OC5)CCC43O)C2)CC(O)C1OC1CC(O)C(OC2CC(O)C(OC3OC(CO)C(O)C(O)C3O)C(C)O2)C(C)O1 (centres undefined) | inactive | inactive | inactive | inactive | inactive | inactive | – | – | – |
| COC(c1ccccc1)(c1ccccc1)C(Oc1nc(C)cc(C)n1)C(=O)O (centres undefined) | – | inactive | inactive | inactive | inactive | inactive | – | – | – |
| OCC1O[C@@H](O[C@@H]2C(CO)OC(O)C(O)C2O)C(O)C(O)C1O (some centres undefined) | – | inactive | inactive | inactive | inactive | inactive | – | – | – |
| CC1(C)OC[C@@H]2O[C@@]3(C(=O)O)OC(C)(C)O[C@@H]3[C@@H]2O1 | inactive | inactive | inactive | – | inactive | inactive | – | – | – |
| O=C1C(I)=CC(=C(c2cc(I)c(O)c(I)c2)c2ccccc2C(=O)O)C=C1I | inactive | – | inactive | inactive | – | – | – | – | – |
| O=[N+]([O-])O[C@H]1CO[C@H]2[C@@H]1OC[C@H]2O | – | inactive | inactive | inactive | inactive | – | – | – | – |
| CCCCC(=O)OCC(=O)[C@]1(O)Cc2c(O)c3c(c(O)c2[C@H](OC2CC(NC(=O)C(F)(F)F)C(O)C(C)O2)C1)C(=O)c1c(OC)cccc1C3=O (some centres undefined) | inactive | 721 nM (active) | 1510 nM (active) | 1510 nM (active) | – | 2510 nM (active) | – | – | – |
| C/C1=C2/[N-]C(C(CC(N)=O)[C@@]2(C)CCC(=O)NCC(C)OP(=O)([O-])O[C@H]2[C@@H](O)[C@@H](n3cnc4cc(C)c(C)cc43)O[C@@H]2CO)[C@]2(C)N=C(/C(C)=C3N=C(/C=C4N=C1C(CCC(N)=O)C\4(C)C)[C@@H](CCC(N)=O)[C@]\3(C)CC(N)=O)[C@@H](CCC(N)=O)[C@]2(C)CC(N)=O.CC(=O)O.[Co] (some centres undefined) | inactive | 2560 nM (active) | inactive | 601 nM (active) | 56200 nM (active) | – | – | – | – |
| C=NC(C(=O)NC1C(=O)N2C1SC(C)(C)C2C(=O)O)c1ccccc1 (centres undefined) | inactive | inactive | inactive | inactive | – | inactive | inactive | inactive | – |
| O=C1NC(=O)C2C3C=CC(C3)C12 (centres undefined) | – | inactive | inactive | inactive | inactive | inactive | – | – | – |
| NC(=O)NC(CCC(=O)O)C(=O)O (centres undefined) | – | inactive | inactive | inactive | inactive | inactive | – | – | – |
| CC(=O)NC1[C@H]([C@H](O)[C@H](O)CO)OC(C(=O)O)=C[C@H]1N=C(N)N (some centres undefined) | inactive | – | inactive | inactive | inactive | inactive | – | – | – |
| OCCN1CC(O)C(O)C(O)C1CO (centres undefined) | inactive | – | inactive | inactive | inactive | inactive | inactive | inactive | inactive |
| O=C(OC[C@@H]1O[C@@](O)(COC(=O)c2cccnc2)[C@H](OC(=O)c2cccnc2)[C@H]1OC(=O)c1cccnc1)c1cccnc1 | – | 2560 nM (active) | inactive | inactive | inactive | inactive | – | – | – |
| CC(C)C[C@@H](NC(=O)[C@@H](Cc1ccccc1)NC(=O)c1cnccn1)B(O)O | – | 5.1 nM (active) | 426 nM (active) | 60.1 nM (active) | inactive | 22.4 nM (active) | – | – | – |
| CC1(C)SC2C(NC(=O)C(C(=O)O)c3ccccc3)C(=O)N2C1C(=O)O (centres undefined) | inactive | inactive | inactive | inactive | inactive | – | inactive | inactive | inactive |
| OCCOC[C@H]1O[C@H](OCCO)[C@H](OCCO)[C@@H](OCCO)[C@@H]1OCCO (tested in a mixture with another compound) | inactive | inactive | inactive | inactive | inactive | – | – | – | – |
| CCCCN1CC(O)C(O)C(O)C1CO (centres undefined) | – | inactive | inactive | inactive | inactive | inactive | – | – | – |
| C[C@H]1[C@@H](OC(=O)CCC(=O)O)OC2OC3(C)CC[C@H]4[C@H](C)CC[C@@H]1[C@@]24OO3 (some centres undefined) | – | 2560 nM (active) | 4.3 nM (active) | 1.9 nM (active) | inactive | inactive | – | – | – |
| C[n+]1c2cc(N)ccc2cc2ccc(N)cc21 | – | – | 269 nM (active) | 757 nM (active) | – | – | – | – | – |
| CCN1CCN(C(=O)NC(C(=O)NC2C(=O)N3C(C(=O)O)=C(CSc4nnnn4C)CSC23)c2ccc(O)cc2)C(=O)C1=O (centres undefined) | inactive | inactive | inactive | inactive | inactive | – | inactive | inactive | inactive |
| CC(=O)N[C@H]1[C@H](O[C@@H]2c3ccc(c(Cl)c3)Oc3cc4cc(c3O[C@@H]3O[C@H](CO)[C@@H](O)[C@H](O)C3C)Oc3ccc(cc3Cl)C[C@H]3NC(=O)[C@@H](N)c5ccc(O)c(c5)Oc5cc(O)cc(c5)[C@H](NC3=O)C(=O)N[C@H]4C(=O)N[C@H]3C(=O)N[C@@H]2C(=O)N[C@@H](C(=O)O)c2cc(O)cc(O[C@H]4O[C@H](CO)[C@@H](O)C(O)[C@@H]4O)c2-c2cc3ccc2O)O[C@H](CO)[C@@H](O)[C@@H]1O (some centres undefined) | inactive | inactive | inactive | inactive | – | – | – | – | – |
